Values joined by “and” are separate entries in the source; they are usually repeats but may differ in a detail not shown here. Equal values may be shown once. Out of some 5,500 compounds screened, about 2,000 (36%) were called active. Inconclusive results (about 18%) are left out. Cut-off read from the data, not from the text of the source: active = normalized growth mostly below about 0.91 (no sharp cut-off); inconclusive = no clear call, values can overlap the other calls; inactive = mostly above about 0.92. Some of the results follow.
Experiment: chemical genetic growth profiling, strain panel (AID 1159580);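 note: tested at 20 µM; growth read once vehicle control cultures reached saturation at 30 °C; 1 = growth at the plate median or of vehicle wells; lower values mean less growth of the strain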
Details: growth OD

Measured: normalized growth

CNCCCC12CCC(c3ccccc31)c1ccccc12
inactive: S. cerevisiae deletion strains, locus YJR075W, strain HOC1, active compounds read low 0.991 and 0.989 | S. cerevisiae deletion strains, locus YKL009W, strain mrt4, active compounds read low 0.978 | S. cerevisiae deletion strains, locus YKL068W, active compounds read low 0.983 | S. cerevisiae deletion strains, locus YKL085W, strain MDH1 (second series), active compounds read low 0.982 | S. cerevisiae deletion strains, locus YKL085W, strain MDH1, active compounds read low 0.982 | S. cerevisiae deletion strains, locus YKL160W, strain elf1, active compounds read low 0.968 | S. cerevisiae deletion strains, locus YKR001C, strain vps1, active compounds read low 1.02 | S. cerevisiae deletion strains, locus YKR026C, strain gcn3, active compounds read low 0.979 | S. cerevisiae deletion strains, locus YKR091W, strain srl3, active compounds read low 0.973 | S. cerevisiae deletion strains, locus YLL001W, strain dnm1, active compounds read low 1.01 | S. cerevisiae deletion strains, locus YLL026W, active compounds read low 0.97 | S. cerevisiae deletion strains, locus YLL041C, strain sdh2, active compounds read low 0.98 | S. cerevisiae deletion strains, locus YLR027C, strain aat2, active compounds read low 0.964 | S. cerevisiae deletion strains, locus YLR039C, strain RIC1, active compounds read low 1.29 | S. cerevisiae deletion strains, locus YLR058C, strain SHM2, active compounds read low 0.984 | S. cerevisiae deletion strains, locus YLR102C, strain apc9, active compounds read low 0.992 | S. cerevisiae deletion strains, locus YLR113W, strain HOG1, active compounds read low 1.01 | S. cerevisiae deletion strains, locus YLR221C, strain rsa3, active compounds read low 0.998 | S. cerevisiae deletion strains, locus YLR258W, strain gsy2, active compounds read low 0.974 | S. cerevisiae deletion strains, locus YLR262C, strain YPT6 (second series), active compounds read low 0.937 | S. cerevisiae deletion strains, locus YLR262C, strain YPT6, active compounds read low 1.32 | S. cerevisiae deletion strains, locus YLR268W, strain sec22, active compounds read low 0.975 | S. cerevisiae deletion strains, locus YLR320W, strain mms22, active compounds read low 0.992 | S. cerevisiae deletion strains, locus YLR330W, strain CHS5, active compounds read low 0.993 | S. cerevisiae deletion strains, locus YLR342W, strain FKS1 (second series), active compounds read low 0.944 | S. cerevisiae deletion strains, locus YLR342W, strain FKS1, active compounds read low 0.954 | S. cerevisiae deletion strains, locus YLR357W, strain rsc2, active compounds read low 0.968 | S. cerevisiae deletion strains, locus YLR370C, strain arc18, active compounds read low 0.98 | S. cerevisiae deletion strains, locus YLR371W, strain rom2, active compounds read low 0.963 | S. cerevisiae deletion strains, locus YLR384C, strain iki3, active compounds read low 0.989 | S. cerevisiae deletion strains, locus YLR418C, strain cdc73, active compounds read low 0.857 | S. cerevisiae deletion strains, locus YML016C, strain PPZ1, active compounds read low 0.986 | S. cerevisiae deletion strains, locus YML032C, strain rad52, active compounds read low 0.963 | S. cerevisiae deletion strains, locus YML120C, strain ndi1, active compounds read low 0.976 | S. cerevisiae deletion strains, locus YML124C, strain tub3, active compounds read low 0.995 | S. cerevisiae deletion strains, locus YMR058W, strain fet3, active compounds read low 0.952 | S. cerevisiae deletion strains, locus YMR078C, strain ctf18, active compounds read low 0.984 | S. cerevisiae deletion strains, locus YMR125W, strain sto1, active compounds read low 0.939 | S. cerevisiae deletion strains, locus YMR129W, active compounds read low 0.979 | S. cerevisiae deletion strains, locus YMR205C, strain PFK2, active compounds read low 0.999 | S. cerevisiae deletion strains, locus YMR223W, strain ubp8, active compounds read low 0.951 | S. cerevisiae deletion strains, locus YMR231W, strain pep5, active compounds read low 0.985 | S. cerevisiae deletion strains, locus YMR263W, strain SAP30, active compounds read low 0.992 and 1 | S. cerevisiae deletion strains, locus YMR307W, strain GAS1, active compounds read low 0.979 | S. cerevisiae deletion strains, locus YNL067W, strain RPL9B, active compounds read low 1 | S. cerevisiae deletion strains, locus YNL071W, strain lat1, active compounds read low 0.986 | S. cerevisiae deletion strains, locus YNL128W, strain TEP1, active compounds read low 1.03 | S. cerevisiae deletion strains, locus YNL153C, strain GIM3, active compounds read low 1 | S. cerevisiae deletion strains, locus YNL175C, strain NOP13, active compounds read low 1.02 | S. cerevisiae deletion strains, locus YNL183C, strain NPR1, active compounds read low 0.949 | S. cerevisiae deletion strains, locus YNL197C, strain WHI3, active compounds read low 1.03 | S. cerevisiae deletion strains, locus YNL209W, strain ssb2, active compounds read low 0.967 | S. cerevisiae deletion strains, locus YNL224C, strain SQS1, active compounds read low 1.01 | S. cerevisiae deletion strains, locus YNL233W, strain BNI4, active compounds read low 0.954 | S. cerevisiae deletion strains, locus YNL248C, strain rpa49, active compounds read low 0.932 | S. cerevisiae deletion strains, locus YNL250W, strain rad50, active compounds read low 0.982 | S. cerevisiae deletion strains, locus YNL271C, strain bni1, active compounds read low 0.993 | S. cerevisiae deletion strains, locus YNL298W, strain CLA4, active compounds read low 0.967 | S. cerevisiae deletion strains, locus YNL307C, strain MCK1, active compounds read low 0.978 | S. cerevisiae deletion strains, locus YNL322C, strain KRE1 (second series), active compounds read low 0.976 | S. cerevisiae deletion strains, locus YNR049C, strain mso1, active compounds read low 0.971 | S. cerevisiae deletion strains, locus YNR052C, strain pop2, active compounds read low 0.962 | S. cerevisiae deletion strains, locus YOL012C, strain htz1 0.584 | S. cerevisiae deletion strains, locus YOL147C, strain pex11, active compounds read low 0.987 | S. cerevisiae deletion strains, locus YOR001W, strain rrp6, active compounds read low 0.992 | S. cerevisiae deletion strains, locus YOR061W, strain CKA2, active compounds read low 0.991 | S. cerevisiae deletion strains, locus YOR069W, strain VPS5, active compounds read low 0.993 | S. cerevisiae deletion strains, locus YOR070C, strain gyp1, active compounds read low 0.983 | S. cerevisiae deletion strains, locus YOR080W, strain dia2, active compounds read low 0.951 | S. cerevisiae deletion strains, locus YOR083W, strain WHI5 (second series), active compounds read low 0.999 | S. cerevisiae deletion strains, locus YOR083W, strain WHI5, active compounds read low 0.913 | S. cerevisiae deletion strains, locus YOR106W, strain vam3, active compounds read low 0.95 | S. cerevisiae deletion strains, locus YOR136W, strain idh2, active compounds read low 0.99 | S. cerevisiae deletion strains, locus YOR144C, strain elg1, active compounds read low 0.997 | S. cerevisiae deletion strains, locus YOR184W, strain ser1, active compounds read low 1.02 | S. cerevisiae deletion strains, locus YOR231W, strain MKK1, active compounds read low 1.02 | S. cerevisiae deletion strains, locus YOR265W, strain rbl2, active compounds read low 0.983 | S. cerevisiae deletion strains, locus YOR270C, strain vph1, active compounds read low 0.927 | S. cerevisiae deletion strains, locus YOR290C, strain snf2, active compounds read low 0.94 | S. cerevisiae deletion strains, locus YOR316C, strain cot1, active compounds read low 0.991 | S. cerevisiae deletion strains, locus YPL051W, strain arl3, active compounds read low 0.938 | S. cerevisiae deletion strains, locus YPL055C, strain LGE1, active compounds read low 0.982 | S. cerevisiae deletion strains, locus YPL078C, strain atp4, active compounds read low 0.967 | S. cerevisiae deletion strains, locus YPL106C, strain sse1, active compounds read low 0.975 | S. cerevisiae deletion strains, locus YPL240C, strain hsp82, active compounds read low 0.984 | S. cerevisiae deletion strains, locus YPL241C, strain CIN2, active compounds read low 0.991 and 0.996 | S. cerevisiae deletion strains, locus YPL256C, strain CLN2, active compounds read low 0.995 | S. cerevisiae deletion strains, locus YPR119W, strain clb2, active compounds read low 0.992 | S. cerevisiae deletion strains, locus YPR141C, strain kar3, active compounds read low 0.979 | S. cerevisiae deletion strains, locus YPR163C, strain tif3, active compounds read low 0.994 | S. cerevisiae deletion strains, locus YPR167C, strain met16, active compounds read low 0.996 | S. cerevisiae deletion strains, strain wtn01, active compounds read low 0.964 | S. cerevisiae strains, strain wild type, active compounds read low 0.993
